MCF10A rerep: inducers of DNA re-replication in MCF 10A breast cells | Potency, µM (top dose mostly 46.1 µM), without a hit: top-dose activity, positive = re-replication, hits mostly activators | 350,000 tested, 2.9% active | AID 624296 | MCF 10A DNA re-replication, Hoechst nuclear intensity, 48 h; also: potency is read from the fitted curve at half-maximal effect; % of control where 0% means no effect; nearly all actives have a fitted effect of over 50% in size
KB-3-1 tox: KB-3-1 parental cell cytotoxicity | 400,000 tested, 1.4% active | Potency, µM (titrated, usually from 46.1 µM), actives largely listed as cytotoxic | AID 1347075 | KB-3-1 viability, CellTiter-Glo ATP luminescence, 72 h; also: potency is read from the fitted curve at half-maximal effect; % is scaled to controls: 0 for no effect and ±100 for the full control effect; nearly all actives have a fitted effect of over 60% in size
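Screening of KB-3-1 cells (DMEM, 10% FBS, phenol-red free) ran from lowest to highest compound concentration; after 72 h at 37 °C viability was read luminescently and curves fitted.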
D3 ag: D3 dopamine receptor (human) agonism. P35462. D3R DiscoveRx beta-arrestin cells, luminescence, 90 min. max activation, %. 410,000 tested, 0.58% active; in the data active = max activation above about 30%; also: 0% is about no effect
Target sequence (P35462 whole entry, looked up): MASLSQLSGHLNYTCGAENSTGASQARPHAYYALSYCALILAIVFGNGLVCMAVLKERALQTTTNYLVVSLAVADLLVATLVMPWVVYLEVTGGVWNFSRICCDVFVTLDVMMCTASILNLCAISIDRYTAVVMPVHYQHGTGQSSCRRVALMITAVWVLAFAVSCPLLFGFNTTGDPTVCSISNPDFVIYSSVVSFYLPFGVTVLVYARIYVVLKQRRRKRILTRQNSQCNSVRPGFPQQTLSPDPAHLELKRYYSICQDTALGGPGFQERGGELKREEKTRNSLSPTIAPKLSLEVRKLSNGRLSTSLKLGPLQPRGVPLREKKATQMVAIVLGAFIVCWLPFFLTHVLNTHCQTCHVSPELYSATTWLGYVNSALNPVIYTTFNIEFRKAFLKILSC
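Agonist-mode cell screen: cells plated at 1500/well and incubated overnight at 37 °C, then exposed to library compounds for 90 min at 37 °C. Detection reagent was added for 30–60 min at room temperature, and luminescence was read.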
SW480 rerep: inducers of DNA re-replication in SW480 colon cancer cells; AID 624297; 340,000 tested, 1.8% active; SW480 DNA re-replication, Hoechst DNA content imaging, 48 h; Potency, µM (top dose mostly 46.1 µM), inactives show top-dose re-replication activation, most hits filed as activators; also: potency is read from the fitted curve at half-maximal effect; % of control where 0% means no effect; nearly all actives have a fitted effect of over 55% in size
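Image-based DNA-content assay: after two days of treatment, nuclei were labelled with the DNA dye Hoechst and imaged, and hits were compounds raising the count of nuclei showing high fluorescence intensity.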
D3 antag: antagonists of human D3 dopamine receptor | 360,000 tested, 2.5% active | P35462 | AID 652054 | max response, negative = inhibition, % | D3R cells, DiscoveRx beta-arrestin luminescence, antagonist mode; active compounds read low; in the data active = max response below about -50%; inconclusive = no clear call, values can overlap the other calls; also: % is scaled to controls: 0 for no effect and ±100 for the full control effect
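Cells plated overnight at 1500 cells/well, then exposed to library compounds with dopamine controls for 90 minutes at 37 degrees C. DiscoveRx reagent added for 30–60 minutes at room temperature; luminescence read, quantitative HTS format.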
KB-V1 cytotox: kills drug-selected multidrug resistant KB-V1 cells | 400,000 tested, 3.4% active | Potency, µM (titrated, usually from 46.1 µM), actives largely listed as cytotoxic | KB-V1 MDR cells viability, CellTiter-Glo, 72 h; also: potency is read from the fitted curve at half-maximal effect; % is scaled to controls: 0 for no effect and ±100 for the full control effect; nearly all actives have a fitted effect of over 60% in size
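In this primary screen, KB-V1 cells overexpressing P-gp are incubated with library compounds (lowest to highest concentration) for 72 h at 37 degrees C before a luminescent ATP viability read.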
* = called active by the depositor; i = inactive; ? = inconclusive; / = no result given; [ ] = dose if it differs, or a comment. This is a sample that favours compounds with a hit; in the whole collection about 8.9% have one here. Unless noted, calls follow the shape of the dose curve; as a rule, active = well fitted curve in the direction sought with a large enough effect; inconclusive = small, poorly fitted or top-dose-only effect, or another doubt; inactive = no such curve, though single readings can be large; an effect the other way counts as inactive or inconclusive.

SMILES | MCF10A rerep | KB-3-1 tox | D3 ag | SW480 rerep | D3 antag | KB-V1 cytotox
CCOc1ccc(-c2nnc(SCC(=O)Nc3cc(F)ccc3F)o2)cc1 | / | ? | -1 | / | / | i
C=CCN1C(=O)c2cccc3c(N4CCCCC4)ccc(c23)C1=O | 16µM* | i | 8 | ? | 3 | i
COc1ccc(OC)c(CN(CCN2CCOCC2)C(=O)Nc2ccccc2)c1 | ? | i | -3 | -4% | -21 | ?
O=C(NCCC1=CCCCC1)c1ccc2c(c1)N(Cc1ccccc1F)C(=O)c1ccccc1S2=O (configuration not stated) | / | i | -12 | / | / | i
Nc1ccc2cc3[nH]c4cc(N)ccc4c3nc2c1 | 18µM* | ? | -11 | 3.3µM* | -25 | i
CCSC1=C(C#N)C(c2cccs2)C(C(=O)OC)=C(C)N1 (configuration not stated) | 12% | i | 2 | 11% | 14 | 21µM*
Cc1cccnc1N(C(=O)Nc1ccccc1)C1=NCC(C)(C)S1 | 12% | i | 0 | 0% | -17 | i
Cc1ccccc1NC(=O)c1sc2nc[nH]c(=O)c2c1C | -10% | i | 2 | -1% | -23 | i
CCc1cc2c(=O)c(-c3cnn(-c4ccccc4)c3)c(C)oc2c(CN2CCCCC2)c1O | ? | i | 37* | 2% | 1 | i
COc1ccc(C(C)=O)cc1CSc1nc2ccccc2c(=O)n1-c1ccccc1 | 23% | i | 3 | 0% | 4 | i
Cc1ccc(S(=O)(=O)Nc2cccc3cccnc23)c([N+](=O)[O-])c1 | ? | ? | -11 | 18µM* | -56* | ?
COc1ccc(CCN2C(=O)c3[nH]nc(-c4ccccc4O)c3C2c2cccc(Cl)c2)cc1 (configuration not stated) | ? | 18µM* | 6 | 4%[9.22 µM] | 12 | ?
CCOc1ccccc1C(=O)N/N=C/c1coc2ccc(Cl)cc2c1=O | 15µM* | ? | 1 | 15µM* | -6 | i
O=C(CN1CCN(c2ccccc2)CC1)Nc1cccc(C(F)(F)F)c1 | -14% | i | -23 | -3% | -50* | i
Cc1cccc(OCCn2c(-c3ccco3)nc3ccccc32)c1 | 252%[0.0737 µM] | i | -1 | 6.5µM* | 29 | i
O=C(Nc1ccccc1)/C(=C/c1ccc2c(c1)OCO2)NC(=O)c1ccco1 | -5% | i | -13 | -3% | 7 | ?
CNC(=O)c1ccc2nc(-c3ccco3)c(-c3ccco3)nc2c1 | / | i | / | / | / | i
COc1ccc(-c2cc([C@H]3[C@@H]4C=CCC[C@@]4(C)C(=O)N3Cc3ccccc3)ccc2F)cc1 | 25% | ? | -16 | -4% | 8 | ?
O=C(CCS(=O)(=O)c1nc(-c2ccc3c(c2)OCO3)cc(C(F)(F)F)n1)Nc1ccc(Br)cc1 | / | / | -14 | / | / | /
C#CCN(C)CC/C=C1\c2ccccc2CSc2ccccc21 | ? | i | -21 | 16µM* | -71* | i
Cc1ccc(-n2c(C)nc3c(cnn3-c3ccccc3)c2=O)cc1 | / | ? | 3 | / | / | 16µM*
CCNC(=S)NC1CC2CCCC(C1)N2CCc1ccccc1 (configuration not stated) | 0.73µM* | i | -1 | ? | 0 | i
COc1cccc(-c2sc3ccc(OC)cc3c2C#CC2(O)CCCCC2)c1 | ? | ? | 12 | ? | 72 | i
Cc1ccc(-c2noc(CN(C3CCCCC3)S(=O)(=O)c3ccc(Cl)cc3)n2)cc1 | / | / | 2 | / | / | /
Fc1ccc(N2N=C(c3cccs3)CC2c2ccccc2)cc1 (configuration not stated) | 2.6µM* | i | -12 | 5.8µM* | 4 | i
SMILES | MCF10A rerep | KB-3-1 tox | D3 ag | SW480 rerep | D3 antag | KB-V1 cytotox
CCOC(=O)c1cc(OC(=O)c2cc(Cl)ccc2OC)n(-c2ccccc2)n1 | / | i | 1 | / | / | i
OC(CNC1Cc2ccccc2C1)COc1ccc(Cl)cc1 (configuration not stated) | 13% | i | -11 | -4% | ? | i
COc1ccc(-n2c(N)c(C(=O)NCc3ccco3)c3nc4ccccc4nc32)cc1 | 4% | i | -5 | -4% | 13 | i
O=C(Nc1nc2c(F)cccc2s1)c1ccc(S(=O)(=O)N2CCOCC2)cc1 | / | i | 3 | / | / | i
COc1ccc(C2=NOC(C(=O)NCc3cccs3)C2)cc1OC (configuration not stated) | 1.2µM* | 4.6µM* | 0 | 5.2µM* | 11 | 5.2µM*
c1coc(-c2nn3c(Cn4nnc5ccccc54)nnc3s2)c1 | ? | i | 0 | -8% | 16 | 13µM*
O=C(N/N=C/c1ccccn1)c1cc([N+](=O)[O-])cc([N+](=O)[O-])c1 | 13% | i | -13 | ? | -78* | i
CCc1ccccc1S(=O)(=O)Cc1ccc(C(=O)NCCc2ccc(C)cc2)o1 | / | i | 3 | / | / | ?
Cc1ccc(NC(=O)c2oc3ccc(S(=O)(=O)N(C)C4CCCCC4)cc3c2C)cc1Cl | / | / | 9 | / | / | /
Cc1ccc(-c2ccc([C@H]3[C@@H]4C=CCC[C@@]4(C)C(=O)N3Cc3ccccc3)c(F)c2)cc1 | ? | i | 1 | 8% | 17 | i
CCOC(=S)SCC(=O)Nc1nccs1 | ? | i | -2 | 21% | -4 | i
N#Cc1c(N)n(CCOC(=O)c2cccc(Br)c2)c2nc3ccccc3nc12 | ? | i | 4 | ? | 0 | i
COc1ccccc1N=c1oc2cc(O)ccc2cc1C(=O)NCC1CCCO1 (configuration not stated) | 7% | i | 2 | 13% | 19 | i
COc1cc(-c2cc(NC(C)=O)c3ncc(-c4ccc(F)cc4)n3c2)cc(OC)c1OC | / | i | 13 | / | 22 | 16µM*
COC(=O)[C@]12CCCCC=C1N(Cc1ccc3c(c1)OCO3)C(=O)[C@H](CC(=O)NCc1cccc3ccccc13)C2 | / | ? | 0 | / | 7 | 23µM*
CCOC(=O)N/N=C/c1cn(CCCOc2ccc(C)cc2)c2ccccc12 | 10% | ? | 16 | ? | 37 | 21µM*
CCC1CN(C(=O)N2CCC(C(=O)NCc3ccc(OC)cc3OC)CC2)c2cc(C)ccc2O1 (configuration not stated) | / | / | 1 | / | / | /
Cc1cc(CN(C)Cc2cn(C)nc2-c2ccc(Oc3ccccc3)cc2)on1 | 4% | i | 2 | 0% | -11 | 9.2µM*
O=C(Cc1csc(-c2ccccc2)n1)Nc1ccc(C(F)(F)F)cc1 | 4% | i | -1 | -5% | -56* | i
O=C(NCC1COc2ccccc2O1)c1cccc(S(=O)(=O)N2CCOCC2)c1 (configuration not stated) | 2% | i | 1 | -1% | -61* | i
Cc1ccc(C(=O)Nc2c(-c3ccc(Cl)cc3)[nH][nH]c2=O)cc1 | / | i | -11 | / | -70* | i
c1ccc(-c2nnc(CN3CCN(c4ccccc4)CC3)o2)cc1 | 0% | i | 55* | -11% | -17 | ?
COc1ccc2c(CNCc3cccs3)c(C(=O)O)n(Cc3cccc(F)c3)c2c1 | / | i | 4 | / | / | i
